Measured values published in PubChem BioAssay AID485346 (Sanford-Burnham Center for Chemical Genomics, 2010).
Screen size: about 330,000 compounds; about 10,000 (3%) were called active. Only a selection was taken, and actives are over-represented in it overall. A number with no mark means an inactive call.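 Rule for the calls: active = inhibition of at least 50% at 8 µM in the primary screen; inactive = the rest.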

The compounds below were run against Protein Mdm4 (Homo sapiens) + E3 ubiquitin-protein ligase Mdm2 (Homo sapiens) (UniProt O15151+Q00987) (assay: disruptors of Mdm2/MdmX RING complex – cell-based, luminescence, split luciferase, SaOS-2, uHTS, primary screen (AID 485346)). Conditions: SaOS-2 split-luciferase Mdm2/MdmX complementation, at 8 µM, hits give high values.
Protein Mdm4 (Homo sapiens) + E3 ubiquitin-protein ligase Mdm2 (Homo sapiens), sequence (O15151 whole entry, looked up): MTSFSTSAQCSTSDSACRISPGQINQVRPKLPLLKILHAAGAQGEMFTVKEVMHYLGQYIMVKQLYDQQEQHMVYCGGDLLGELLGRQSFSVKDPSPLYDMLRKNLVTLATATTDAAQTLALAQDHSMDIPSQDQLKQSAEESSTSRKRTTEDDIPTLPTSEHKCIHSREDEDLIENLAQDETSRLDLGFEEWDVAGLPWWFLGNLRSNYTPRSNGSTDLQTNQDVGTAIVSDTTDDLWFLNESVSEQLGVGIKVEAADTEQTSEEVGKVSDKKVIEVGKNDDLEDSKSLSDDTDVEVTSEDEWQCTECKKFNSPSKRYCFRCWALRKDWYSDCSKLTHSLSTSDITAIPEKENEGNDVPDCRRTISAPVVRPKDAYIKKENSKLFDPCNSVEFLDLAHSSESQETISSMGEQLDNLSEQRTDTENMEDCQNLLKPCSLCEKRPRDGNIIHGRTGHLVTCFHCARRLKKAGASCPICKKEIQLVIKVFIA
Protein Mdm4 (Homo sapiens) + E3 ubiquitin-protein ligase Mdm2 (Homo sapiens), sequence (Q00987 whole entry, looked up): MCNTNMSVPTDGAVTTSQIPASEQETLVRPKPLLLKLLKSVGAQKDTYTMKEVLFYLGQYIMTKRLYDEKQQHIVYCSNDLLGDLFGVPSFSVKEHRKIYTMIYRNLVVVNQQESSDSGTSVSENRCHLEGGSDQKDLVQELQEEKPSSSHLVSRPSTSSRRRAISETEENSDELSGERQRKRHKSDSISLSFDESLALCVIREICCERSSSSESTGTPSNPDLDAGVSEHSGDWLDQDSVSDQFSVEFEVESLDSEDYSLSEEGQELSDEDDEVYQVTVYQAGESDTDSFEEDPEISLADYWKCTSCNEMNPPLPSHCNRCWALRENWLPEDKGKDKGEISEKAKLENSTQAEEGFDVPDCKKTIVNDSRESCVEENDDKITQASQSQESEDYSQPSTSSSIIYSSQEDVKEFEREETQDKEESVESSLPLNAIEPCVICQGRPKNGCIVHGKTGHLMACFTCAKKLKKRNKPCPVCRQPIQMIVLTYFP
Compound `COc1ccc(-n2c(O)c(C=NCC(c3ccco3)N3CCCC3)c3ccccc3c2=O)cc1OC` (stereo not given) has an inhibition of 15.6%. In the case of `CS(=O)(=O)c1ccc2nc(NC(=O)c3ccc(N4CCCC4=O)cc3)sc2c1`, the inhibition is reported as 56.8% (active). In the case of `CC[C@H]1CN2CCc3cc(OC)c(OC)cc3[C@@H]2C[C@@H]1C[C@H]1NCCc2cc(OC)c(OC)cc21`, the inhibition is reported as 91.7% (active). In the case of `Brc1cc(Br)c(Oc2cc(Br)c(Br)cc2Br)cc1Br`, the inhibition is reported as 15.4%. In the case of `Cc1ccc2sc(N(CCN(C)C)C(=O)/C=C/c3cccs3)nc2c1C`, the inhibition is reported as 52.3% (active). `COc1ccc2[nH]c3c(c2c1)CCN1C(=O)C(CC(=O)NCCCN(C)C)C[C@H](C(=O)N2CCOCC2)[C@@]31CCC1CCCC1` (stereo not given in full) gave an inhibition of -3.6%. `COc1ccc(C(=O)OCc2cc(=O)n3ccsc3n2)cc1F` showed an inhibition of 2.88%. Work on `CN(C(=O)CSc1cccc[n+]1[O-])C1CCCCC1` yielded an inhibition of 20.9%. In the case of `C[C@@H]1C[C@@H]2O[C@H]2/C=C\C=C\C(=O)Cc2c(Cl)c(O)cc(O)c2C(=O)O1`, the inhibition is reported as 79.3% (active). `O=[N+]([O-])c1ccc(F)cc1Oc1nc(-c2cccnc2)nc2ccccc12` gave an inhibition of 27.2%. `Cc1ccc(-c2ccc(/C=C(\C#N)C(N)=S)o2)c([N+](=O)[O-])c1` gave an inhibition of -46.3%. `CC(=O)N(Cc1cc(=O)[nH]c2ccccc12)c1ccc(C)cc1C` was tested, and the inhibition was 15.3%. For `O=S(=O)([N-]c1nc2ccccc2nc1-[n+]1ccc(Cc2ccccc2)cc1)c1ccc(Br)s1`, the inhibition was 71.9% (active). `CCc1ccc(NC(=O)N2CCc3ccccc3C2)cc1` gave an inhibition of -51.8%. For `COn1c(=O)c(=O)n(OC)c2ccccc21`, the inhibition was -14.5%. Compound `C/C(=N\N(C)C)c1ccc(OCCOc2ccc([N+](=O)[O-])cc2)cc1` has an inhibition of -8.83%. `CN(Cc1cccs1)C(=O)Cc1c[nH]c2ccccc12` showed an inhibition of -16.7%. Compound `Cc1ccc(-n2c(=O)cc(N3CCN(Cc4ccccc4)CC3)[nH]c2=O)cc1` has an inhibition of 27.6%. Work on `COC(=O)C1CCN(C(=O)NC2CC(=O)N(c3ccc4c(c3)OCCO4)C2)CC1` (stereo not given) yielded an inhibition of -29.9%. In the case of `COC(C[C@@H](O)[C@H](C)[C@H](O)COCc1ccccc1)OC`, the inhibition is reported as 26.1%. In the case of `CCOc1ccc(-c2cc(C(=O)N/N=C/c3ccc(O)cc3)c3ccccc3n2)cc1`, the inhibition is reported as 76.9% (active). `COc1ccc(Nc2nnc(C)c3ccccc23)cc1` showed an inhibition of 5.02%. With `Cc1ccc(-c2nc3ccccc3[nH]2)cc1NC(=O)c1sc2ccccc2c1Cl` the inhibition was 99.3% (active). Work on `CC1(C(=O)OCC(=O)Nc2ncc(Cl)cc2Cl)CC1(Cl)Cl` (stereo not given) yielded an inhibition of -3.51%. In the case of `COc1ccc(CCNC(=O)COC(=O)Cc2cccc(F)c2)cc1`, the inhibition is reported as 5.4%. Compound `C=CCOc1c2ccc(C(=O)N(CC)c3ccc(OC)cc3)cc2nn1C` has an inhibition of 13.6%. `Cc1cc(C)nc(NC(=O)/C=C/c2ccc(Cl)cc2)n1` gave an inhibition of 6.82%. For `CCC(CC)c1nnc(NC(=O)c2nn(C)c(=O)c3ccccc23)s1`, the inhibition was -51.8%. `Cc1ccc(CC(=O)Nc2ccc(OC(F)F)c(Cl)c2)cc1C` showed an inhibition of 15.9%. Work on `Cn1c(N)c(C(=O)COC(=O)/C=C/c2cccc(C(F)(F)F)c2)c(=O)n(C)c1=O` yielded an inhibition of 21.9%. For `CCC/C(O)=C1\C(=O)CC(C)(C)CC1=Nc1ccccc1OC`, the inhibition was 17.5%. Compound `O=C(NC1C2CC3CC(C2)CC1C3)c1ccc(N2CCNCC2)c([N+](=O)[O-])c1` (stereo not given) has an inhibition of 34.8%. `CCOC(=O)c1c(-c2ccc(C)cc2C)csc1NC(=O)CSc1nnnn1C` was tested, and the inhibition was 73.7% (active). With `COCCN(C(=O)C(C)C)c1nnc(-c2ccc(C(C)(C)C)cc2)s1` the inhibition was -22.5%. Compound `CC(C)c1nnc(NC(=O)C2CC(=O)N(CCc3ccc(F)cc3)C2)s1` (stereo not given) has an inhibition of -16.4%. `COc1ccc2[nH]c3c(c2c1)CCN1C(=O)C(CC(=O)NCCc2ccccn2)C[C@H](C(=O)N2CCOCC2)[C@@]31C` (stereo not given in full) gave an inhibition of 1.71%. `O=C(Nc1cccc(O)c1)c1ccc(C(=O)c2ccccc2)o1` gave an inhibition of -23.5%. With `CN1CCN(c2ccccc2NC(=O)COc2ccc(C3CCCCC3)cc2)CC1` the inhibition was 51.3% (active). With `CC(C)c1ccc(NC(=O)COC(=O)c2ccc(CN3CCCC3=O)cc2)cc1` the inhibition was 8.45%. `Cc1nc(N2CCN(c3ccccn3)CC2)c2c(C)c(C(=O)Nc3ccc(F)cc3)sc2n1` showed an inhibition of 35.2%. `COc1ccc(CCNC(=O)c2cnc(Cl)c(Cl)c2)cc1` showed an inhibition of -0.067%. `O=C(CCNc1n[nH]c(=O)[nH]c1=O)N/N=C\c1ccc(Br)cc1` showed an inhibition of 9.18%. In the case of `O=C1/C(=C\Nc2ccccc2)CCN1c1ncccn1`, the inhibition is reported as -11.4%. For `CSc1nc(N)c(C#N)c(-c2ccccc2Cl)c1C#N`, the inhibition was 58.4% (active). For `CCOC(=O)C1=C(c2ccccc2)NC(=O)NC1c1cc(OCC)c(O)c([N+](=O)[O-])c1` (stereo not given), the inhibition was -2.5%. Work on `COc1cccc2sc3cc(NCC[C@@H]4CCCN4C)ccc3c(=O)c12` yielded an inhibition of -8.67%. `O=C(CSc1nc2ccc(Nc3nc(N4CCOCC4)nc(N4CCOCC4)n3)cc2s1)NCc1ccco1` showed an inhibition of 20.3%. For `CCOC(=O)c1cc(NC(=O)c2ccc(Cl)cc2)c(=O)oc1-c1ccccc1`, the inhibition was 81.6% (active). Compound `O=C(Nc1ccc2c(c1)nc1n2CCCCC1)c1cc(S(=O)(=O)N2CCOCC2)ccc1Cl` has an inhibition of 4.51%. With `CC(C)NC(=O)CCCn1c(=S)[nH]c2cc3c(cc2c1=O)OCO3` the inhibition was -5.62%. `CCOc1ccc(CN2CCN(Cc3ccc4cc(F)ccc4n3)CC2CCO)cc1` (stereo not given) showed an inhibition of -16.3%. With `COC(=O)CSC1=C(C#N)C(c2ccccc2OC)C(C(=O)OC)C(=O)N1` (stereo not given) the inhibition was 15.2%. Work on `CC(C)(O)C(=O)NN(C(=O)c1ccccc1)c1cccc(Br)c1` yielded an inhibition of -9.41%. With `COC(=O)c1sccc1NC(=S)Nc1ccc(C)cc1` the inhibition was -1.32%. `CC1(C)S[C@@H]2[C@H](NC(=O)COc3ccccc3)C(=O)N2C1C(=O)OCc1ccccc1` (stereo not given in full) gave an inhibition of -0.93%. `CC(=O)NC12CC3CC(C1)CC(C(=O)N1CCN(S(=O)(=O)c4cccs4)CC1)(C3)C2` showed an inhibition of 14.8%. For `COCCn1c(C)cc(C(=O)CN2c3cccc4cccc(c34)S2(=O)=O)c1C`, the inhibition was 5.95%. Compound `O=C(Nc1cc2c3c(c1)C1CCCC1CN3CC1CCCC21)c1ccc([N+](=O)[O-])cc1` (stereo not given) has an inhibition of 14.3%. Compound `O=c1c2cc(Br)ccc2nc(-c2cccc(Cl)c2)n1O` has an inhibition of 40.4%. `Cc1cccc(CS(=O)(=O)c2ncc(Cl)c(C(=O)Nc3ccc(F)cc3)n2)c1` was tested, and the inhibition was 82.1% (active). In the case of `CCOc1ccc(C(C)=O)cc1COC(=O)c1cnc(Cl)c(Cl)c1`, the inhibition is reported as 97.4% (active). In the case of `COc1ccc(-c2cc(C3CCN(c4ncccc4[N+](=O)[O-])CC3)[nH]n2)cc1`, the inhibition is reported as 56.4% (active). `O=C(NCCS(=O)(=O)N1CCN(c2ccc(F)cc2)CC1)c1ccc2c(c1)OCO2` gave an inhibition of 7.26%. `Cc1cc(C)c(C#N)c(SCC(=O)Nc2ccccc2)n1` was tested, and the inhibition was -38.3%. `O=C1CSc2ccc(S(=O)(=O)NCc3ccccc3)cc2N1` gave an inhibition of -3.1%. Work on `CC(C)NC(=O)c1ccccc1S(=O)c1ccccc1C#N` (stereo not given) yielded an inhibition of -7.43%. `O=C(Cc1ccc(Cl)c(Cl)c1)Nc1ccc(SC(F)F)cc1` was tested, and the inhibition was 72.9% (active). `COc1ccc2c(c1)c1nc3n(c(=O)c1n2CC(=O)Nc1ccccc1)CCS3` was tested, and the inhibition was 41.9%. With `COc1ccc(S(=O)(=O)NCCc2c[nH]c3ccccc23)cc1OC` the inhibition was 6.22%. Work on `Cc1ccc(N2C(=O)CC(Sc3ncn[nH]3)C2=O)cc1` (stereo not given) yielded an inhibition of 7.7%. With `COc1ccccc1CCNC(=O)C1CCN(C(=O)/C=C/c2ccccc2)CC1` the inhibition was -2.9%. Work on `CCn1nccc1C(=O)Nc1ccc(Cl)c(Cl)c1` yielded an inhibition of 28.3%. In the case of `O=c1c2c3c(sc2n(CCN2CCCC2)c(=O)n1Cc1ccccc1)CCCCC3`, the inhibition is reported as 28.5%. In the case of `COc1ccc(CN2C(=O)CC(Cc3ccc(C)cc3)C2=O)cc1OC` (stereo not given), the inhibition is reported as 5.73%. `Cc1ccccc1NC(=O)NCC1CCN(Cc2cccc(Cl)c2)CC1` was tested, and the inhibition was 8.22%. `NS(=O)(=O)c1ccc(N2C(=O)C3C4CC(C(Br)C4Br)C3C2=O)cc1` (stereo not given) showed an inhibition of -13.2%. In the case of `CCCn1c(C)cc(-c2csc(NC(=O)CCc3nc4ccccc4c(=O)[nH]3)n2)c1C`, the inhibition is reported as 13.7%. `Cc1ccc(S(=O)(=O)Nc2ccc3ncccc3c2)cc1` gave an inhibition of 19.7%. For `COc1ccc(CNC(=O)[C@H](Cc2c[nH]c3ccccc23)NC(C)=O)cc1OC`, the inhibition was 10.9%. Compound `CCOC(=O)c1ccc(NC(=O)c2cccnc2)cc1` has an inhibition of -5.28%. `C=CCn1c(CNS(=O)(=O)c2ccc(Br)cc2)nnc1SC` showed an inhibition of 20.2%. With `CC(C)=CCCC1(C)C=Cc2c(ccc3c2[nH]c2cc(O)c(C)cc23)O1` (stereo not given) the inhibition was 97.9% (active). For `COCCn1cnc2c1c(=O)n(Cc1ccc(Br)cc1)c(=O)n2Cc1ccccc1`, the inhibition was 31.5%. `COc1cccc(CNC(=O)c2n[nH]c3ccccc23)c1` gave an inhibition of -9.68%. Compound `CC(C#N)OC(=O)c1cccnc1SCC(=O)Nc1ccc2c(c1)OCO2` (stereo not given) has an inhibition of -12.8%. With `CCSC1=NCCN1S(=O)(=O)c1ccc(F)cc1` the inhibition was -0.662%. Compound `Cc1cc(NC(=O)/C=C/C(=O)N(CC(=O)NC2CCCC2)c2ccc(F)cc2)no1` has an inhibition of -19.5%. Compound `Brc1c(CSc2nncc3ccccc23)nc2ccccn12` has an inhibition of 21.7%. With `Cc1cc(NC(=O)CCC(=O)N(CC(=O)NCC2CCCO2)c2ccccc2C)no1` (stereo not given) the inhibition was 11.6%. `CNC(=O)NC(=O)C(OC(=O)c1cccc(S(=O)(=O)N2CCCCC2)c1)c1ccccc1` (stereo not given) was tested, and the inhibition was -21.4%.
